Data reported in the supplement of paper PMC7156485.
± gives the standard deviation of the averaged measurements.

Tests used:
Conditions in all cases: concentration: 10 µM; 24 h
[1] = system: HCC1569; assay: cell number relative to DMSO (% of DMSO); higher = more cells (less growth inhibition / toxicity)
Procedure, shortened: (§1)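 In 384-well plates holding 800 HCC1569 or TDF cells per well in RPMI with 10% FBS, compounds were tested at 10 µM for 24 h at 37 °C in triplicate. Fixation used 3.7% formaldehyde. Staining used a rabbit anti-H1.0 antibody with an AlexaFluor 647 secondary, plus DAPI. Each value, H1.0 nuclear intensity or cell number, is a median of replicates shown as percent of the plate control, and HCC1569 values were smoothed for positional effects.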

[2] = system: TDF; assay: as above
Procedure, shortened: as §1

[3] = system: TDF; assay: H1.0 immunofluorescence intensity relative to DMSO (% of DMSO); higher = stronger H1.0 induction, active = 120 or more
Procedure, shortened: as §1

[4] = system: HCC1569; assay: H1.0 immunofluorescence intensity relative to DMSO (% of DMSO); higher = stronger H1.0 induction, active = 140 or more
Procedure, shortened: as §1
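Wherever H1.0 immunofluorescence intensity relative to DMSO is given: TDF is a line of transformed human dermal fibroblasts of mesenchymal origin.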
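Wherever cell number relative to DMSO is given: TDF denotes transformed human dermal fibroblasts of mesenchymal origin.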

Row | SMILES | cell number [1] | cell number [2] | H1.0 immunofluorescence intensity [3] | H1.0 immunofluorescence intensity [4]
1 | CC(Cc1ccc(O)c(O)c1)(NN)C(=O)O.O (stereo not given) [Carbidopa.H2O] | 103 | 107 | 99.8 (inactive) | 104 (inactive)
2 | COc1ccc(CN2CCN(C(c3ccc(F)cc3)c3ccc(F)cc3)CC2)c(OC)c1OC [Lomerizine] | 102 | 98.8 | 92.3 (inactive) | 105 (inactive)
3 | CCCCCCCCCCCCCCCC(=O)NCCO [Palmitylethanolamide] | 99.8 | 104 | 96.8 (inactive) | 95.5 (inactive)
4 | CN1CCN(C2=Nc3ccccc3Oc3ccc(Cl)cc32)CC1.O=C(O)CCC(=O)O [Loxapine succinate] | 101 | 94.3 | 95.8 (inactive) | 110 (inactive)
5 | COc1ccc(-c2cc3c(C)nc(N)nc3n(C3CCC(OCCO)CC3)c2=O)cn1 (stereo not given) | 35 | 51 | 97.8 (inactive) | 191 (active)
6 | CC(NC(=O)CCc1nc(=O)c2ccccc2[nH]1)c1ccccc1 (stereo not given) | 103 | 111 | 93.7 (inactive) | 105 (inactive)
7 | O=C(O)c1cc(O)ccc1O [Gentisic acid] | 104 | 100 | 98.5 (inactive) | 93.5 (inactive)
8 | C=C1NC2(C(=O)COC(C)=O)C(CC3C4CCC5=CC(=O)C=CC5(C)C4C(O)CC32C)O1 (stereo not given) | 96.8 | 108 | 86 (inactive) | 101 (inactive)
9 | CC(=O)O.CN=C(N)NCCCC(N)C(=O)O [NG-Monomethyl-L-arginine acetate] | 100 | 102 | 95.6 (inactive) | 101 (inactive)
10 | O=C(NOCC(O)CO)c1ccc(F)c(F)c1Nc1ccc(I)cc1F (stereo not given) | 105 | 104 | 87.3 (inactive) | 94.6 (inactive)
11 | COC(=O)C1C(O)CCC2CN3CCc4c([nH]c5ccccc45)C3CC21.Cl (stereo not given) | 102 ± 5.1 | 107 ± 3.6 | 91.2 (inactive) | 100 (inactive)
12 | CCCCCC(O)C=CC1C(O)CC2OC(=CCCCC(=O)[O-])CC21.[Na+] (stereo not given) [Prostaglandin I2 Na] | 101 | 98.1 | 94.1 (inactive) | 98.3 (inactive)
13 | CCCCCCCCCCCC1=C(O)C(=O)C=C(O)C1=O [Embelin] | 98.8 | 97.1 | 97.6 (inactive) | 87.3 (inactive)
14 | O=C(c1cc(O)c(O)c([N+](=O)[O-])c1)c1ccccc1F | 106 | 106 | 95.7 (inactive) | 99.2 (inactive)
15 | NS(=O)(=O)c1cc2c(cc1Cl)NC=NS2(=O)=O [Chlorothiazide] | 105 | 105 | 95.5 (inactive) | 94 (inactive)
16 | CCCCCC(O)C=CC=CCC=CCCCCC(=O)O (stereo not given) | 103 | 97.9 | 97.2 (inactive) | 101 (inactive)
17 | COc1ccc2c(c1OC)N=C(NC(=O)c1cccnc1)N1CCN=C21 | 99.8 | 93.2 | 94.1 (inactive) | 101 (inactive)
18 | CCNC1CC(C)S(=O)(=O)c2sc(S(N)(=O)=O)cc21.Cl (stereo not given) [Dorzolamide.HCl] | 97 | 87.9 | 100 (inactive) | 95.5 (inactive)
19 | COc1ccc(C=Cc2cc(OC)cc(=O)o2)cc1 [Yangonin] | 98.9 | 80.2 | 104 (inactive) | 100 (inactive)
20 | CCC1(O)CC(OC2CC(N(C)C)C(OC3CC(O)C(OC4CCC(=O)C(C)O4)C(C)O3)C(C)O2)c2c(cc3c(c2O)C(=O)c2c(O)cccc2C3=O)C1C(=O)OC (stereo not given) [Aclarubicin] | 83.2 | 55.5 | 129 (active) | 210 (active)
21 | CCOC(=O)C1=CC(OC(CC)CC)C(NC(C)=O)C(N)C1 (stereo not given) [Oseltamivir] | 104 | 100 | 94 (inactive) | 99.4 (inactive)
22 | O=C1NC(=O)C(c2cn(CCCO)c3ncccc23)=C1c1cnccn1 [GSK-3b Inhibitor XI] | 106 | 119 | 88.7 (inactive) | 116 (inactive)
23 | COC(=O)C1=C(C)NC(C)=C(C(=O)OCCN2CCN(C(c3ccccc3)c3ccccc3)CC2)C1c1cccc([N+](=O)[O-])c1 (stereo not given) [Manidipine] | 106 | 109 | 90.4 (inactive) | 111 (inactive)
24 | COc1ccc(C(=O)NCc2cccnc2)cc1C(=O)NCc1cccnc1 [Picotamide] | 102.3 ± 0.66 | 103 ± 5.2 | 93.6 (inactive) | 103 (inactive)
25 | COC(=O)NC(C(=O)NC(Cc1ccccc1)C(O)CN(Cc1ccc(-c2ccccn2)cc1)NC(=O)C(NC(=O)OC)C(C)(C)C)C(C)(C)C (stereo not given) [Atazanavir] | 92.7 | 79.8 | 109 (inactive) | 103 (inactive)
